Records with an inconclusive call do not appear. Active and inactive are the calls of the source. Calls follow the shape of the dose curve; as a rule, active = well fitted curve in the direction sought with a large enough effect; inconclusive = small, poorly fitted or top-dose-only effect, or another doubt; inactive = no such curve, though single readings can be large; an effect the other way counts as inactive or inconclusive.
What was measured:
[1] = P-glycoprotein substrates identified in KB-8-5-11 adenocarcinoma cell line, qHTS therapeutic library screen (AID 1346987); conditions: outcome: dose series up to 44.5 µM; also: series mostly up to about 44 µM; nearly all actives have a fitted effect of over 65% in size
Summary of the method: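 Compounds are pinned in dose-response onto KB-8-5-11 cells (500 cells/well, colchicine-free medium) and left 72 h at 37 degree C. CellTiter-Glo luminescence then yields AC50 values.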

[2] = NS1 protein of Zika virus - qHTS assay to identify small molecule inhibitors in human HEK 293 cells (AID 1347053); also: series mostly up to about 46 µM; nearly all actives have a fitted effect of over 55% in size
Summary of the method: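 Compound-treated (1 h pre-infection) HEK 293 cells infected with ZIKV MR766, MOI = 0.5; after 24 h at 37 C, NS1 read by TR-FRET; data normalized to uninfected and infected controls.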

[3] = qHTS of pediatric cancer cell lines to identify multiple opportunities for drug repurposing: Primary screen for TC32 cells (AID 1347089); also: nearly all actives have a fitted effect of over 60% in size
Summary of the method: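 Luminescent ATP read-out (CellTiter-Glo) of metabolically active TC32 cells after 48 h exposure. Concentration-response curves came from 11-point (MIPE, 0.78 nM–46 µM) or 8-point (NPC, 0.59 nM–46 µM) primary titrations; follow-up used 11 points.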

[4] = qHTS of pediatric cancer cell lines to identify multiple opportunities for drug repurposing: Primary screen for DAOY cells (AID 1347090); also: series mostly up to about 46 µM; nearly all actives have a fitted effect of over 55% in size
Summary of the method: (§1)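 Cell viability, CellTiter-Glo luminescence; 500-1,000 cells/well, 8- or 11-point titration, 48 h compound exposure at 37 degrees C, 5% CO2. Controls: DMSO neutral, bortezomib 2.3 µM final as positive.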

[5] = qHTS of pediatric cancer cell lines to identify multiple opportunities for drug repurposing: Primary screen for SJ-GBM2 cells (AID 1347091)
Summary of the method: as §1

[6] = qHTS of pediatric cancer cell lines to identify multiple opportunities for drug repurposing: Primary screen for SK-N-MC cells (AID 1347093); also: series mostly up to about 46 µM
Summary of the method: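 Metabolically active cells were quantified by ATP-dependent luminescence (CellTiter-Glo, 15 min at room temperature) following 48 h treatment. Cells had been plated at 500-1,000 per well and settled for 5 h beforehand.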

[7] = qHTS of pediatric cancer cell lines to identify multiple opportunities for drug repurposing: Primary screen for BT-37 cells (AID 1347094); also: series mostly up to about 57 µM
Summary of the method: (§2)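 Readout: CellTiter-Glo luminescence, 48 h treatment. Controls DMSO (neutral) and bortezomib 2.3 µM final (positive). Potency and efficacy taken from primary-screen concentration-response curves.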

[8] = qHTS of pediatric cancer cell lines to identify multiple opportunities for drug repurposing: Primary screen for NB-EBc1 cells (AID 1347095)
Summary of the method: as §2

[9] = qHTS of pediatric cancer cell lines to identify multiple opportunities for drug repurposing: Primary screen for U-2 OS cells (AID 1347096); also: nearly all actives have a fitted effect of over 50% in size
Summary of the method: (§3)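 Cells (500-1,000/well) rested 5 h, then received compounds for 48 h; metabolically active cells were measured by CellTiter-Glo luminescence. Final concentrations spanned up to 46 µM (MIPE, 11-point) or 0.59 nM-46 µM (NPC, 8-point) in primary screens, 11-point in follow-ups.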

[10] = qHTS of pediatric cancer cell lines to identify multiple opportunities for drug repurposing: Primary screen for Saos-2 cells (AID 1347097); also: nearly all actives have a fitted effect of over 40% in size
Summary of the method: as §2

[11] = qHTS of pediatric cancer cell lines to identify multiple opportunities for drug repurposing: Primary screen for SK-N-SH cells (AID 1347098); also: nearly all actives have a fitted effect of over 65% in size
Summary of the method: as §3

[12] = qHTS of pediatric cancer cell lines to identify multiple opportunities for drug repurposing: Primary screen for NB1643 cells (AID 1347099); also: nearly all actives have a fitted effect of over 50% in size
Summary of the method: as §2

[13] = qHTS of pediatric cancer cell lines to identify multiple opportunities for drug repurposing: Primary screen for LAN-5 cells (AID 1347100)
Summary of the method: as §3

[14] = qHTS of pediatric cancer cell lines to identify multiple opportunities for drug repurposing: Primary screen for BT-12 cells (AID 1347101); also: nearly all actives have a fitted effect of over 25% in size
Summary of the method: as §3

[15] = qHTS of pediatric cancer cell lines to identify multiple opportunities for drug repurposing: Primary screen for RD cells (AID 1347104); also: nearly all actives have a fitted effect of over 55% in size
Summary of the method: as §2

[16] = qHTS of pediatric cancer cell lines to identify multiple opportunities for drug repurposing: Primary screen for MG 63 (6-TG R) cells (AID 1347105); also: nearly all actives have a fitted effect of over 50% in size
Summary of the method: as §2

[17] = qHTS of pediatric cancer cell lines to identify multiple opportunities for drug repurposing: Primary screen for A673 cells (AID 1347092); also: nearly all actives have a fitted effect of over 45% in size
Summary of the method: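 Cell viability of A673 measured by CellTiter-Glo ATP luminescence after 48 hours compound exposure. Dilution series spanned 0.78 nM to 46 µM (MIPE, 11-point) or 0.59 nM to 46 µM (NPC, 8-point); bortezomib 2.3 uM positive control.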

[18] = qHTS of pediatric cancer cell lines to identify multiple opportunities for drug repurposing: Primary screen for Rh18 cells (AID 1347102); also: nearly all actives have a fitted effect of over 65% in size
Summary of the method: as §3

[19] = qHTS of pediatric cancer cell lines to identify multiple opportunities for drug repurposing: Primary screen for OHS-50 cells (AID 1347103); also: nearly all actives have a fitted effect of over 40% in size
Summary of the method: as §3

Measured: Potency

CC[N+](C)(CC)CCOC(=O)C1c2ccccc2Oc2ccccc21
inactive: [1] | [2] | [3] | [4] | [5] | [6] | [7] | [8] | [9] | [10] | [11] | [12] | [13] | [14] | [15] | [16]

Cc1cccc(C)c1NC(=O)CC12CCCN1CCC2
inactive: [1] | [2] | [3] | [5] | [17] | [6] | [7] | [8] | [9] | [10] | [11] | [12] | [13] | [14] | [18] | [19] | [15] | [16]

NC(=O)NS(=O)(=O)c1ccc(N)cc1
inactive: [1] | [2] | [3] | [4] | [5] | [6] | [7] | [8] | [9] | [10] | [11] | [12] | [13] | [14] | [18] | [19] | [15]

O=C(O)Cc1ccc(CCNS(=O)(=O)c2ccc(Cl)cc2)cc1
inactive: [1] | [2] | [3] | [4] | [5] | [17] | [7] | [8] | [9] | [10] | [11] | [13] | [14] | [18] | [19] | [15] | [16]

CC(=O)SC[C@@H](Cc1ccccc1)C(=O)NCC(=O)OCc1ccccc1
inactive: [1] | [2] | [3] | [4] | [5] | [17] | [7] | [8] | [9] | [10] | [11] | [12] | [13] | [14] | [18] | [19] | [15] | [16]

Cc1c(C(=O)NCCO)[n+](=O)c2ccccc2n1[O-]
inactive: [1] | [2] | [3] | [4] | [5] | [6] | [7] | [8] | [9] | [10] | [11] | [12] | [13] | [14] | [18] | [19] | [15] | [16]

O=C1CC[C@@H](C(=O)O)N1
inactive: [1] | [2] | [3] | [4] | [5] | [6] | [7] | [8] | [9] | [11] | [12] | [13] | [18] | [15] | [16]

COc1ccccc1OC(=O)Oc1ccccc1OC
inactive: [1] | [2] | [3] | [4] | [5] | [6] | [7] | [8] | [9] | [10] | [11] | [12] | [13] | [14] | [18] | [19] | [15] | [16]

OCc1ccc(Cl)cc1Cl
inactive: [1] | [2] | [3] | [4] | [5] | [17] | [6] | [7] | [8] | [9] | [13] | [18] | [19] | [15] | [16]

Cc1cc(=O)[nH]c(=S)[nH]1
inactive: [1] | [2] | [3] | [4] | [5] | [6] | [7] | [8] | [9] | [12] | [13] | [14] | [18] | [19] | [15] | [16]

O=C(O)Cc1cn(-c2ccccc2)nc1-c1ccc(Cl)cc1
inactive: [1] | [2] | [3] | [4] | [5] | [17] | [7] | [8] | [9] | [10] | [12] | [13] | [14] | [18] | [15] | [16]

Cc1cc(OI)c(C(C)C)cc1-c1cc(C(C)C)c(OI)cc1C
inactive: [1] | [2] | [3] | [4] | [5] | [6] | [7] | [8] | [9] | [11] | [12] | [13] | [14] | [18] | [19] | [15] | [16]

CC(=O)N(CC(O)CN(C(C)=O)c1c(I)c(C(=O)NCC(O)CO)c(I)c(C(=O)NCC(O)CO)c1I)c1c(I)c(C(=O)NCC(O)CO)c(I)c(C(=O)NCC(O)CO)c1I (centres undefined)
inactive: [1] | [2] | [3] | [4] | [5] | [6] | [7] | [8] | [9] | [10] | [11] | [12] | [13] | [14] | [18] | [19] | [15] | [16]

CCCCCCCCCCCCCCCCC(C(=O)O)C(O)(CC(=O)O)C(=O)O (centres undefined)
inactive: [1] | [2] | [3] | [4] | [17] | [6] | [7] | [9] | [10] | [11] | [12] | [13] | [14] | [18] | [19] | [15] | [16]

CCOC(=O)[C@H](CCc1ccccc1)N[C@@H](C)C(=O)N1CCC[C@H]1C(=O)O
inactive: [1] | [2] | [3] | [4] | [5] | [17] | [6] | [8] | [9] | [12] | [13] | [18] | [15] | [16]

Cc1ccsc1C(=CCCN1CCC[C@@H](C(=O)O)C1)c1sccc1C
inactive: [1] | [2] | [3] | [4] | [5] | [6] | [7] | [8] | [9] | [10] | [11] | [12] | [13] | [14] | [18] | [19] | [15] | [16]

C=CCSCC1Nc2cc(Cl)c(S(N)(=O)=O)cc2S(=O)(=O)N1 (centres undefined)
inactive: [1] | [2] | [3] | [4] | [5] | [6] | [7] | [8] | [9] | [11] | [12] | [13] | [18] | [19] | [15] | [16]

Reference: PubChem BioAssay (NCATS)
